Measurements reported in PubChem BioAssay AID449762 (Southern Research Specialized Biocontainment Screening …, 2010).
Screen size: about 330,000 compounds; about 1,900 (0.58%) were called active. Inconclusive results (about 4%) are left out. Not all results are given here. Results with a measured potency or affinity are listed apart. A number with no mark means an inactive call. No stated cut-off is given here; in the data, inconclusive means inhibition above about 70% without an active follow-up result; inactive means below that.

assay: M. tuberculosis growth inhibition, HTS (AID 449762);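 further: bacterial growth assessed after seven days of incubation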; details: M. tuberculosis H37Rv growth inhibition, 7H9 media; at 25 µM; stronger effect = higher value

Compound | inhibition [%]
O=C1c2cc(O)cc(O)c2C(=O)c2c1cc(O)c([C@@H](CO)CCO)c2O | -12.7
O=C(O)c1cc(O)c2c(c1)C(=O)c1cc(O)cc(O)c1C2=O | -5.47
CCOc1ccccc1NC(=S)NC1CCCCC1 | -19.5
CCc1nn(CC(=O)NCCN2CCN(C)CC2)c(=O)c2cc3c(OC)cccc3n12 | 7.05
Cc1ccc(N=CC2=C(O)CC(c3ccco3)CC2=O)cc1 (configuration not stated) | -6.24
CCc1ccc(N=CC2=C(O)CC(c3ccco3)CC2=O)cc1 (configuration not stated) | 0.59
Cc1cccc(C)c1NC(=O)C1NC(=O)CC1c1ccccc1 (configuration not stated) | 17.9
CCOc1ccc(C2/C(=C(/O)c3ccc(S(=O)(=O)N4CCCCC4)cc3)C(=O)C(=O)N2CCCOC)cc1OC (configuration not stated) | -12.5
COc1ccc(N(C(C)C(=O)NN=C2CCCC2)S(C)(=O)=O)cc1 (configuration not stated) | -2.55
Cc1ccc2cccc(Oc3ncnc4sc(C)c(C)c34)c2n1 | 42
COc1ccc(-n2ccnc2)cc1 | 1.26
COc1ccc2oc(C(=O)OCC(=O)Nc3cc(S(=O)(=O)N4CCOCC4)ccc3OC)c(C)c2c1 | 0.56
COc1ccccc1C(=O)NNC(=O)C(=O)NC(C)C | 61.6
Cc1ccc2nc(SCc3nc4c(cnn4-c4ccccc4)c(=O)[nH]3)[nH]c2c1 | 0.73
Cc1ccc(-c2nc3ccccc3o2)cc1NC(=S)NC(=O)/C=C/c1ccco1 | -10.3
Cc1ccc(-c2nc3ccccc3s2)cc1NC(=S)NC(=O)/C=C/c1ccco1 | -2.81
CCOC(=O)[C@H]1[C@H]2COc3ccccc3[C@@H]2N2C(=O)c3cc(F)c(F)cc3NC(=O)[C@@]12C | -2.93
CC(C)NS(=O)(=O)c1ccc(OCC(=O)NCC2CCCO2)c(Cl)c1 (configuration not stated) | -3.59
COc1ccc(NC(=O)c2c(Cl)nc3ccccn23)cc1 | 9.69
CC(C)(C)c1ccc(C(=O)OCCNC(=O)c2c(Cl)nc3ccccn23)cc1 | -5.57
CSc1ccccc1C(=O)N1CCN(c2cccc(Cl)c2)CC1 | -1.96
O=S1(=O)CCC(n2ncc3c2/C(=C/c2ccccc2)CC3)C1 (configuration not stated) | 4.34
Cn1c(CNC(=O)c2ccco2)nnc1SCC(=O)c1ccc(F)cc1 | -2.19

Compound | inhibition [%]
O=C(Nc1ccccc1)C1=C[C@@H](C2CC2)C[C@@H](OCc2ccc(CO)cc2)O1 | 5.14
O=C(Nc1ccccc1)C1=C[C@H](C2CCCCC2)C[C@H](OCc2ccc(CO)cc2)O1 | 8.7
Cc1ccccc1CN1CCN(C(=O)c2cc(-c3ccncc3)nc3ccccc23)CC1 | 12.1
O=C(c1cc(-c2ccncc2)nc2ccccc12)N1CCN(Cc2ccccc2)CC1 | -9.48
C[C@H]1CC[C@]2(O[C@H](CCO)C[C@H](O)[C@H]2O)O1 | 3.36
O=C(Nc1cc(F)ccc1F)C1CCCO1 (configuration not stated) | -6.27
Cc1ccc(C(=O)Nc2ccc([N+](=O)[O-])cn2)o1 | -6.44
C=CCc1c(C)nc(SC)nc1Nc1ccc(C(=O)O)cc1 | -7.64
C=CCc1c(C)nc(SC)nc1Nc1ccc(C)cc1 | 56
Cc1cccc(C(=O)NCc2nnc(SCC(=O)N3CCN(c4ccccc4)CC3)n2C)c1 | 0.25
CSc1ncc(C(=O)Nc2ccccc2Cl)c(C)n1 | 6.57
CSc1ncc(C(=O)Nc2ccccc2C)c(C)n1 | 58.1
Cc1ccc(NC(=O)COC(=O)CCn2c(C)csc2=O)cc1S(=O)(=O)N1CCOCC1 | -2.47
O=[N+]([O-])c1ccc(Nc2ccc(Cl)cc2)nc1 | 25.4
O=C(O)c1ccc(Nc2ncc([N+](=O)[O-])cc2[N+](=O)[O-])cc1 | 3.64
O=C(COC(=O)c1ccccc1Br)Nc1ccc2[nH]c(=O)[nH]c2c1 | -0.67
CS(=O)(=O)c1ccccc1-c1nnc(NC(=O)C2=COCCO2)o1 | 0.09
Cc1ccc(C)c(-c2csc(NC(=O)C3=COCCO3)n2)c1 | 65
Cc1c(NS(=O)(=O)c2cccc(C(=O)OCC(=O)N(C)C3CCCCC3)c2)c(=O)n(-c2ccccc2)n1C | -13.2
CCCOc1ccc(C(=O)NCc2cccnc2)cc1 | 1.16
CCOc1ccc(C(=O)NC(=S)NCc2cccnc2)cc1 | -0.27
S=C(NCc1cccnc1)NCc1cccnc1 | -1.16
NC(=S)NCc1cccnc1 | -5.18

Compound | inhibition [%]
C[C@H](CO)N1C[C@H](C)[C@@H](CN(C)S(=O)(=O)c2cn(C)cn2)Oc2ccc(NC(=O)Nc3ccc4c(c3)OCO4)cc2C1=O | 3.14
COc1cccc(C2=NN(C(=O)c3ccc(C)o3)C(O)(C(F)(F)F)C2)c1 (configuration not stated) | 3.82
Cc1coc2cc3oc(=O)c(CCC(=O)NCCCN4CCCC4=O)c(C)c3cc12 | -8.05
CN(C(=S)Nc1ccc(F)cc1)C1(c2ccccc2Cl)CCCCC1=O (configuration not stated) | -2.19
O=C(O)COc1ccccc1/C=N/NC(=O)C(O)c1ccccc1 (configuration not stated) | -3.84
c1ccc2c(-c3csc(-c4ccncc4)n3)c[nH]c2c1 | 2.11
Brc1ccc(-c2csc(-c3c[nH]c4ccccc34)n2)cc1 | 20.1
CCCC(C)NC(=O)COC(=O)c1ccc(Cl)c(S(N)(=O)=O)c1 (configuration not stated) | -0.98
N#CCOC(=O)c1c2c(nc3ccccc13)CCC2 | 1.84
C=CCN(CC=C)C(=S)NC(=O)/C=C/c1ccccc1 | -2.7
CN(Cc1ccccc1)C(=S)NC(=O)c1ccc(-c2ccccc2)cc1 | 26.7
O=C(/C=C/c1ccc(OC2CSC2)cc1)c1ccc(Cl)cc1 | 11.9
COCCNC(=O)c1cc2c(-c3ccccc3F)nn(C)c2s1 | 12.7
COc1cccc(-c2nn(C)c3sc(C(=O)Nc4ccc5c(c4)OCCO5)cc23)c1 | 3.01
COc1ccc(C2/C(=C(/O)c3ccc(F)cc3)C(=O)C(=O)N2CCCN2CCOCC2)cc1OC (configuration not stated) | -2.8
Cn1c(C(F)(F)F)nc2c(=O)oc3ccccc3c21 | 66.9
Cc1nc2c(=O)oc3ccccc3c2n1-c1ccccc1 | -4.41
COc1cc(Cl)ccc1NC(=S)N(CCCN1CCOCC1)Cc1cn(C)c2ccccc12 | -4.57
O=C(Nc1ccc(Oc2ccc3c(c2)C(=O)N(c2ccc(O)cc2)C3=O)cc1)c1cccs1 | 2.92
CCCNc1nc(C)cc(-c2cc(C(=O)Nc3ccccc3)on2)n1 | 28.1
COCCNc1nc(-c2cc(C(=O)Nc3ccccc3)on2)cc(C(C)C)n1 | 14.4
COC(=O)C1CCCCN1C(=O)CCc1nnc(CCc2c[nH]c3ccccc23)o1 (configuration not stated) | 0.08
CCCCNC(=O)c1ccc(N2CCC3(CC2)OCCO3)c([N+](=O)[O-])c1 | -3.04

Compound | inhibition [%]
COCCNC(=O)c1ccc(N2CCC3(CC2)OCCO3)c([N+](=O)[O-])c1 | -3.57
N#C[C@@H]1[C@@H]2C(=O)N(c3ccc4c(c3)OCCO4)C(=O)[C@@H]2C2c3ccccc3C=CN21 (some centres not stated) | -6.97
CCn1c(SCC(=O)Nc2cc(C(C)(C)C)nn2-c2ccccc2)nnc1-c1cccs1 | -2.18
COc1cccc(N2CCN(C(=O)CCCCCNc3nc(=S)[nH]c4ccccc34)CC2)c1 | 13.8
O=C(C1CCC(CNc2nc(=S)[nH]c3ccccc23)CC1)N1CCN(c2ccccn2)CC1 (configuration not stated) | 6.46
CCOC(=O)c1ccc(-c2c(-c3ccccc3OC)sc3cc4c(cc23)OCO4)cc1F | 6.83
O=C(Cc1c(F)cccc1Cl)Nc1ccc(S(=O)(=O)N2CCOCC2)cc1 | -7.05
CCOC(=O)CNC(=O)CNC(=O)c1nn(-c2ccc(OC)c(OC)c2)c(=O)c2ccccc12 | 23.4
CCOC(=O)N1CCN(C(=O)CNC(=O)c2nn(-c3ccc(OC)c(Cl)c3)c(=O)c3ccccc23)CC1 | 7.01
O=C(c1ccccc1N(Cc1ccccc1)S(=O)(=O)c1ccccc1)N1CCOCC1 | -3.28
Cn1c(=O)n(C)c2cc(NC(=O)COc3ccc(F)cc3)ccc21 | -1.78
O=C1CCN(CCc2ccccc2)CCN1[C@H](CSc1ccccc1)c1ccccc1 | 21.9
CC(O)CNc1nc2sc3c(c2c(=O)n1CCc1ccccc1)CCCCC3 (configuration not stated) | -3.46
c1ccc2c(c1)ncn2-c1ncnc2sc3c(c12)CCCC3 | 7.95
O=C(COc1ccccc1Cl)Nc1ccc2c(c1)C(=O)NC2=O | -3.92
CC1(C)CC(=O)c2cc(OCC(=O)NCc3cccnc3)ccc2O1 | -4.88
CCOC(=O)COc1ccc2c(c1)C(=O)CC(C)(C)O2 | 54.7
COc1ccc2c(c1OC)C(=O)N1C2SC(C)(C)[C@H]1C(=O)NC(C)C (some centres not stated) | -6.91
COc1ccc(-c2cc3nc[nH]c(=O)c3s2)cc1 | 65.4
COc1ccc(-c2cc3nc(C)n(N)c(=O)c3s2)cc1 | -2.06
COc1ccc(CC(=O)Nc2nc(C)cs2)cc1OC | 0.84
O=C(C1CCC(=O)N(C2CCCCCC2)C1)N1CCN(c2ccccc2Cl)CC1 (configuration not stated) | 1.52
Cc1ccccc1N1CCN(C(=O)C2CCC(=O)N(C3CCCC3)C2)CC1 (configuration not stated) | 2.89
